Calls of active or inactive are those of the source.

From PubChem BioAssay come the findings set out here.

The target of experiment [1] is Albumin (Bos taurus) (UniProt P02769). Description: bovine serum albumin binders on microarray, profiling panel, artefact control for SMM control protein annotation, biochemical, small-molecule microarray, Alexa647 label, 635/667 nm fluorescence (AID 1118).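 Further: score merges 667 nm emission intensity and signal-to-noise per printed compound spot.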 The settings on record: BSA-A647 binding, fluorescence 635 nm, higher = more signal.
Chain of Albumin (Bos taurus) (P02769 whole entry, looked up): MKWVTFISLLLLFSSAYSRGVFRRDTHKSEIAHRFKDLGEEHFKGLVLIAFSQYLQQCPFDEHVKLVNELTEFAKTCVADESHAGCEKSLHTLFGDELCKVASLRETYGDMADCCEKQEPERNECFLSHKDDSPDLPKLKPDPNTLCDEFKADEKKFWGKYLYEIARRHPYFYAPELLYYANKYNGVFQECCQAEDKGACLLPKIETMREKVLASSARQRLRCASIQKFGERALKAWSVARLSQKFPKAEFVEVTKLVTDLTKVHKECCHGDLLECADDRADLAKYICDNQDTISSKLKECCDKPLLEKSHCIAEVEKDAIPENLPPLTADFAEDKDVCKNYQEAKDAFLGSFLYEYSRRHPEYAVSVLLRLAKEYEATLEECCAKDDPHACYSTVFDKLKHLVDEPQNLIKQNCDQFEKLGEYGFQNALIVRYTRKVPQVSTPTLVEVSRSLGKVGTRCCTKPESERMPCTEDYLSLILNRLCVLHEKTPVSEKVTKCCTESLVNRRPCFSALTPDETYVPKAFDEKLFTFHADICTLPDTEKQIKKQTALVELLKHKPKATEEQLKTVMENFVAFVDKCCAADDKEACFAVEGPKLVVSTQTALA
Experiment [2] is described as follows: small-molecule microarray binders of probe aXIP, primary screen, biochemical, NeuroSMM set, 635/667 nm fluorescence (AID 1119).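 Further: probe is the protein aXip251-270 applied at 1 µg/mL to compound-printed slides; binding of probe to printed compounds measured as 667 nm fluorescence plus signal to noise.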 The settings on record: higher = more signal, called active from +8 up or from −8 down.
Experiment [3] can be described thus: small-molecule binders of probe aNOTCH3, primary screen, biochemical, small-molecule microarray, 635/667 nm fluorescence (AID 1120).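 Further: probe is a biotin-tagged antibody raised against NOTCH3 rather than NOTCH3 protein; score merges spot fluorescence near 667 nm with spot signal to noise.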 The settings on record: higher = more signal.
Experiment [4] in a line: small-molecule binders of probe aNOTCH2, primary screen, biochemical, small-molecule microarray, 635/667 nm fluorescence (AID 1121).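 Further: score merges feature fluorescence read at 667 nm with its signal to noise.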 The settings on record: higher = more signal.
Experiment [5] addresses Carbonic anhydrase 2 (Homo sapiens) (UniProt P00918). Description: CAII small-molecule binders, profiling panel, biochemical, small-molecule microarray, Alexa647-labelled CAII (AID 1122). The settings on record: CAII-A647 binding fluorescence, higher = more signal.
The nature of experiment [6]: COS7 lysate on small-molecule microarray, probe aHis, 635 nm (AID 1123).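 Further: z-score combines 667nm fluorescence intensity with signal-to-noise per printed compound spot.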 The settings on record: COS7 cell lysate, fluorescence, higher = more signal.
The nature of experiment [7]: compound binding in COS7 lysate, probe aLAP1, primary screen, cell lysate, small-molecule microarray (AID 1124).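 Further: lysate comes from COS7 cells expressing LAP1 and is applied at 0.3 µg/mL; score merges spot fluorescence near 667 nm with signal-to-noise over triplicate slides.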 The settings on record: probe aLAP1, fluorescence, higher = more signal.
Experiment [8] relates to Sam68 (KHDRBS1). Description: Sam68 small-molecule binders, primary screen, biochemical, small-molecule microarray, 635 nm fluorescence (AID 1125).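 Further: score merges 667 nm channel intensity with signal to noise over triplicate slides.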 The settings on record: small-molecule microarray binding, higher = more signal.
The test system of experiment [9] is Chordin-like protein 2 (CHRDL2). Description: CHRDL2 small-molecule binders, primary screen, biochemical, small-molecule microarray, 635 nm fluorescence (AID 1126).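 Further: printed compound slides probed with Chrdl2 protein at 4 µg/mL for 1 h at 4 C; score merges 667 nm emission intensity with signal to noise over three replicate slides.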 The settings on record: small-molecule microarray binding, fluorescence 635 nm; higher = more signal.
Experiment [10] has as its target Concanavalin-A (Canavalia ensiformis) (UniProt P02866). The experiment in a line: ConA small-molecule binders, primary screen, artefact control for SMM control protein annotation, biochemical, small-molecule microarray, Alexa647 label, 635 nm (AID 1127).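 Further: z combines 667 nm emission intensity with signal-to-noise across three replicate slides.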 To be noted: ConA-A647 binding fluorescence, higher = more signal.
Experiment [11] can be described thus: anti-His antibody binders, primary screen, artefact control for SMM control protein annotation, biochemical, small-molecule microarray, 635 nm fluorescence (AID 1128).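 Further: score merges feature fluorescence with signal-to-noise for each printed compound spot.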 The settings on record: anti-His Alexa647 antibody binding, higher = more signal.
Experiment [12] relates to Human papillomavirus type 1a E7 protein (residues 1-88). Description: HPV1a E7 small-molecule binders, primary screen, biochemical, small-molecule microarray, residues 1-88, 635 nm (AID 1129). To be noted: small-molecule microarray binding, fluorescence 635 nm; higher = more signal.
Experiment [13] addresses Focal adhesion kinase 1 (Homo sapiens) (UniProt Q05397). Description: small-molecule microarray binders of FAK, primary screen, biochemical, 635/667 nm fluorescence, BSA, DTT (AID 1130).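 Further: composite of spot emission at 667 nm and signal to noise over triplicate slides.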 The settings on record: PTK2 binding, 635 nm fluorescence, higher = more signal.
For experiment [14], the system named is Fibrinogen (Alexa647-labelled). Description: fibrinogen binders on compound microarrays, profiling panel, artefact control for SMM control-protein annotation, biochemical, small-molecule microarray, 635/667 nm fluorescence (AID 1131).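 Further: z-score merges 667 nm fluorescence with per-spot signal-to-noise over triplicate slides.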 The settings on record: fibrinogen-A647 binding fluorescence, higher = more signal.
Experiment [15] addresses Follistatin (Homo sapiens) (UniProt P19883). Description: follistatin binders on small-molecule microarrays, primary screen, biochemical, small-molecule microarray, 635/667 nm fluorescence (AID 1132). The settings on record: FST binding, 635 nm fluorescence, higher = more signal.
Experiment [16] addresses Fibroblast growth factor 2 (Homo sapiens) (UniProt P09038). Description: FGF2 binders on small-molecule microarrays, primary screen, biochemical, small-molecule microarray, 635/667 nm fluorescence (AID 1133). To be noted: small-molecule microarray binding, FGF2, fluorescence 635/667; higher = more signal.
Experiment [17] is described as follows: mitochondrial membrane potential change in A549 cells, profiling panel, cell-based, JC-1 fluorescence, basal, 24 h, 100 nL (AID 1138).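 Further: A549 lung adenocarcinoma cells under basal conditions with no added stimulus; test concentration not given here.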 To be noted: higher = more signal.
Experiment [18] concerns Lefty1. The experiment in a line: Lefty1 binders on small-molecule microarrays, primary screen, biochemical, small-molecule microarray, 635/667 nm fluorescence (AID 1139). The settings on record: small-molecule microarray binding, fluorescence 635/667; higher = more signal.
Experiment [19] has as its system wheat germ agglutinin (Triticum aestivum), Alexa647-labelled. The experiment in a line: wheat germ agglutinin binders on compound microarrays, profiling panel, artefact control for SMM control-protein annotation, biochemical, small-molecule microarray, 635/667 nm fluorescence (AID 1140).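 Further: score merges 667 nm feature emission with signal to noise over triplicate slides.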 To be noted: WGA-A647 binding, 635 nm fluorescence, higher = more signal.
The target in experiment [20] is Luciferin 4-monooxygenase (Photinus pyralis) (UniProt P08659). The experiment in a line: firefly luciferase enzyme inhibitors, primary screen, biochemical, luminescence, purified enzyme, 2006 set (AID 1141).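 Further: cell-free assay with purified firefly luciferase at 100 ng per well in PBS; test concentration not given here.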 The settings on record: SteadyGlo luminescence, 30 min, higher = more signal, called active from +8 up or from −8 down.
Chain of Luciferin 4-monooxygenase (Photinus pyralis) (P08659 whole entry, looked up): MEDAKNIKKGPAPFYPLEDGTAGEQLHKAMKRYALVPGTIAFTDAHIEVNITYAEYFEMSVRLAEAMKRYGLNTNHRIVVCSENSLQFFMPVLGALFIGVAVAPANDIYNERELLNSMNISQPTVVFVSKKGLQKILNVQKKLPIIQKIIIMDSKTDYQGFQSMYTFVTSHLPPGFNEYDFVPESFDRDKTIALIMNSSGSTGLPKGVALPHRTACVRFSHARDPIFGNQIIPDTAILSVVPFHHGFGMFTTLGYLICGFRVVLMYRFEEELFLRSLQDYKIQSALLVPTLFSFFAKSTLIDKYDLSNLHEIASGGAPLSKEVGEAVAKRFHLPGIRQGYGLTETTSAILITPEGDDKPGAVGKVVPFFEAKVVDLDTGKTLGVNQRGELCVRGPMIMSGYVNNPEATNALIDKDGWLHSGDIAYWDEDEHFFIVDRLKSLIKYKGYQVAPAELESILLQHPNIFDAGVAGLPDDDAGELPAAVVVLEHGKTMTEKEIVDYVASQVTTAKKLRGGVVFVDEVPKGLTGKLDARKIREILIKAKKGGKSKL

Chain of Concanavalin-A (Canavalia ensiformis) (P02866 whole entry, looked up): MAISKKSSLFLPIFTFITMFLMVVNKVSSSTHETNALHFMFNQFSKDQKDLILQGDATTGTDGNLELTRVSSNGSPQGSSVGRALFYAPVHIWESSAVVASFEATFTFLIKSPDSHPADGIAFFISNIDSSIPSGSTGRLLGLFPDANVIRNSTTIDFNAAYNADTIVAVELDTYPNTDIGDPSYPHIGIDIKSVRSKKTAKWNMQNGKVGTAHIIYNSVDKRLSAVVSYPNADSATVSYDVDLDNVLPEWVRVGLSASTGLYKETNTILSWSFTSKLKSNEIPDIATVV
Chain of Fibroblast growth factor 2 (Homo sapiens) (P09038 whole entry, looked up): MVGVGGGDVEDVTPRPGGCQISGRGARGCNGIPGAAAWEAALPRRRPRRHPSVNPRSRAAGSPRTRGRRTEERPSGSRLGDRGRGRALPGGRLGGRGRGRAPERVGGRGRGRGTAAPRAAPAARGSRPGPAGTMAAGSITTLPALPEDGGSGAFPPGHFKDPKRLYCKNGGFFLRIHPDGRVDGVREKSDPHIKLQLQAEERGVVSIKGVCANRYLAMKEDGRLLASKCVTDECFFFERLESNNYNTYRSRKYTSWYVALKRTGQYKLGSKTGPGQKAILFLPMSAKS
Chain of Focal adhesion kinase 1 (Homo sapiens) (Q05397 whole entry, looked up): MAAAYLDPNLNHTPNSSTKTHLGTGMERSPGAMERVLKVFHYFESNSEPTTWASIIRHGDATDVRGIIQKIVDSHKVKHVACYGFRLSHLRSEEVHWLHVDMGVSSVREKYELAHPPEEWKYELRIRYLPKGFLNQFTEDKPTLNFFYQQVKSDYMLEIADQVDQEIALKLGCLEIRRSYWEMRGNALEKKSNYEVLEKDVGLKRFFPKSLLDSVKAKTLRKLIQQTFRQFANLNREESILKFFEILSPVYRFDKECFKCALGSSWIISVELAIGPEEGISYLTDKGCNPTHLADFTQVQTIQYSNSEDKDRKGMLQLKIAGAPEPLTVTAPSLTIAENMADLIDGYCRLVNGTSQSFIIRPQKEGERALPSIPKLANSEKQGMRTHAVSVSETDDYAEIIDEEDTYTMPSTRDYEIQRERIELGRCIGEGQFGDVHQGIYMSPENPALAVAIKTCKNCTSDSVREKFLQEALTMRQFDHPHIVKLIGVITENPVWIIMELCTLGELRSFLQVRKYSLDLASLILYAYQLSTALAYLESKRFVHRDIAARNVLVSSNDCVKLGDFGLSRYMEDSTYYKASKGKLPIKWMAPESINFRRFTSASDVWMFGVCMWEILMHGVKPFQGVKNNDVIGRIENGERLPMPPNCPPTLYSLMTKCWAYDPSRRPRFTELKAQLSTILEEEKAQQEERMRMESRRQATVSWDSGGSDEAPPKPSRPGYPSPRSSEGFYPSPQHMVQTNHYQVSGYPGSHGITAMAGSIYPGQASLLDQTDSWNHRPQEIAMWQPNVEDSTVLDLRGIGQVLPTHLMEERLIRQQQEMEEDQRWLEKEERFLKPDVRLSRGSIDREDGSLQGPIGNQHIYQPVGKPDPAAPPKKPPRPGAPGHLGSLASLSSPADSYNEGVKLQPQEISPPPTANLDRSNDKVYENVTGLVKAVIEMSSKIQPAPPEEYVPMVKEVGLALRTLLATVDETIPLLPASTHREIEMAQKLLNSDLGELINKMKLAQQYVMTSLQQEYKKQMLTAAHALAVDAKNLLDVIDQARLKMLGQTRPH
Chain of Follistatin (Homo sapiens) (P19883 whole entry, looked up): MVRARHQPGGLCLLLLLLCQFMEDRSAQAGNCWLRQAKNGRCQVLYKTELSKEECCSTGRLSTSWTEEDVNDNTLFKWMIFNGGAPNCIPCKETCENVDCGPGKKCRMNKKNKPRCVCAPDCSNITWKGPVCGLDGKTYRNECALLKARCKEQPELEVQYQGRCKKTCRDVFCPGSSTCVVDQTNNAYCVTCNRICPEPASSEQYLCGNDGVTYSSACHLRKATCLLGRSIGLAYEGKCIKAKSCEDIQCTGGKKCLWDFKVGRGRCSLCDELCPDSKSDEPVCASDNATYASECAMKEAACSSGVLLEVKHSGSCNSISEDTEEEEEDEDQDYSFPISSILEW

For the molecule `CC(C)=CCCC(C)=CCON=C1C[C@@H](O)[C@@H](O)[C@@H]2[C@@H]3C(=O)N(Cc4ccc5c(c4)OCO5)C(=O)[C@@H]3CC[C@@H]12`, the composite z-score in [1] is 0.653; in experiment [3], 0.0827; in [4], -0.0811; in experiment [5], 0.495; in experiment [6], 1.29; in experiment [7], 0.237. The composite z-score in experiment [8] came out at 1.31; in experiment [9], 1.19; in experiment [10] it was 0.959; in experiment [11] it was 1.05; in [12], 1.14; in experiment [13], 0.597. The composite z-score in experiment [14] came to 0.558; in experiment [15] it was 1.18; in experiment [16], 0.414; in [18], 0.709; in [19] it was 0.574. Besides, in experiment [2], the composite Z-score was 0.74 (inactive). For the same molecule, the z-score in experiment [17] is -0.286; in experiment [20], 0.696 (inactive).

Turning to `CC(C)=CCCC(C)=CCON=C1[C@H]2CCn3c(=O)n(-c4ccccc4)c(=O)n3[C@H]2[C@H](O)[C@@H]2O[C@H]12`, the composite z-score was 0.271 in [1]; 0.185 in experiment [3]; -0.14 in [4]; 0.464 in experiment [5]; 1.18 in experiment [6]; 0.353 in experiment [7]. In addition, the composite z-score was 1.22 in [8]; 1.02 in experiment [9]; 0.763 in experiment [10]; 0.645 in experiment [11]; 1.14 in experiment [12]; 0.274 in [13]. For the same molecule, the composite z-score in experiment [14] is 0.712; in experiment [15], 1.19; in experiment [16] it was 0.765; in experiment [18] it was 0.808; in [19], 0.505. In experiment [2], the composite Z-score was 0.0213 (inactive). The z-score was 0.334 in [17] and -0.416 (inactive) in experiment [20].

Turning to `O=C1C=C[C@@H](O)[C@@H]2[C@@H]3C(=O)N(c4cccc(Oc5ccccc5)c4)C(=O)[C@@H]3CC[C@@H]12`, the composite z-score in experiment [1] was 0.0329; in experiment [3], -0.132; in experiment [4], -0.176; in experiment [5], -0.0169; in experiment [6] it was -0.55; in [7], -0.239. In addition, the composite z-score is 0.184 in [8]; 0.417 in experiment [9]; 0.19 in experiment [10]; 0.959 in experiment [11]; 0.548 in experiment [12]; -0.183 in [13]. The composite z-score in experiment [14] was -0.127; in experiment [15], 0.464; in experiment [16] it was -0.196; in experiment [18], 0.478; in experiment [19], 0.228. The composite Z-score in experiment [2] is -0.554 (inactive). Moreover, the z-score was -0.774 in experiment [17] and -0.57 (inactive) in experiment [20].

Turning to `Cc1ccc(S(=O)(=O)N[C@@H]2COC(=O)CC=C[C@@H](C)[C@H](NS(=O)(=O)c3ccc(C)cc3)COC(=O)[C@H](C)NC(=O)CC=C[C@H]2C)cc1`, the composite z-score in [1] is -0.953; in experiment [3], -0.0647; in experiment [4], -0.0808; in experiment [5], -0.548; in experiment [6], -1.18; in experiment [7] it was -0.108. For the same molecule, the composite z-score in experiment [8] was -1.17; in experiment [9] it was 0.835; in [10], -1.46; in [11] it was -0.563; in experiment [12], -0.676; in experiment [13] it was -0.1. The composite z-score was -0.111 in [14]; 0.72 in [15]; 0.499 in [16]; 0.61 in experiment [18]; 0.0658 in experiment [19]. For the same molecule, in experiment [2], the composite Z-score is -0.211 (inactive). In addition, the z-score in [17] is 0.73; in [20] it was -0.743 (inactive).

On to `C#CCCCON=C1[C@H]2CCn3c(=O)n([C@@H](CC)c4ccccc4)c(=O)n3[C@H]2[C@H](O)[C@@H]2O[C@H]12`, for which the composite z-score in experiment [1] was 0.0481; in experiment [3] it was -0.0918; in [4], -0.0745; in [5] it was 0.59; in experiment [6], 0.219; in [7], -0.131. Besides, the composite z-score was 0.113 in experiment [8]; 0.0573 in experiment [9]; 0.154 in experiment [10]; 0.114 in experiment [11]; -0.256 in [12]; 0.235 in experiment [13]. For the same molecule, the composite z-score is -0.509 in experiment [14]; 0.587 in [15]; 0.639 in experiment [16]; 0.368 in experiment [18]; 0.283 in experiment [19]. The composite Z-score in experiment [2] is -0.15 (inactive). Besides, the figures for the z-score in [17] and in [20] were 0.351 and -0.0508 (inactive), respectively.
